# Compound activity as filed in PubChem BioAssay.
# HTT ATP protect – Huntington cell model cytoprotection by ATP luminescence | PC12 HTT-Q103 induced, cytoprotection, ATP luminescence, 40 h | Potency, µM (series often up to 56.4 µM), inactives show cytoprotection (ATP increase), usual class: activators | hit rate 0.14% among 230,000 | AID 1471; further: potency means the concentration at half of the fitted maximal effect; % of control where 0% means no effect; nearly all actives have a fitted effect of over 45% in size
#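 ATP quantification (ATPlite) reports survival of PC12 cells in which tebufenozide, 100 nM final, switches on Htt exon 1 with 103 glutamines linked to GFP; compounds are titrated.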
# Lamin A splicing – LMNA splicing modulation | hit rate 0.01% among 200,000 | HeLa LMNA splicing GFP/RFP minigene ratio, 48 h | AID 1487 | Potency, µM (top dose mostly 46.1 µM), inactives show at the highest dose ratio change, negative = inhibition, usual class: inhibitors; active means well fitted inhibition curve with a large enough effect in the signal ratio, with a control signal flat, not every such curve was filed as active; inconclusive means small, poorly fitted or top-dose-only effect, or effect the other way, or a change in a side signal; the % refers to the signal ratio; further: potency means the concentration at half of the fitted maximal effect; on the % scale 0 is the no-effect control and ±100 the full control effect
#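 Read-out is the ratio of GFP to DsRed2 object intensity, acquired by 488 nm laser-scanning cytometry on HeLa lamin A-EGFP minigene reporter cells. Compound incubation 48 hrs at 37 °C in Opti-MEM with 2% FBS; DMSO 0.5% final.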
# NPSR antag – neuropeptide S receptor (human) antagonism, cAMP. Q6W5P4. CHO-NPSR cells, cAMP TR-FRET, antagonist mode. Potency, µM (highest dose often 38.3 µM), for inactives: top-dose activity change, negative = inhibition, actives largely listed as inhibitors. hit rate 1% among 220,000; further: potency means the concentration at half of the fitted maximal effect; on the % scale 0 is the no-effect control and ±100 the full control effect; nearly all actives have a fitted effect of over 50% in size
# Target sequence (Q6W5P4 whole entry, looked up): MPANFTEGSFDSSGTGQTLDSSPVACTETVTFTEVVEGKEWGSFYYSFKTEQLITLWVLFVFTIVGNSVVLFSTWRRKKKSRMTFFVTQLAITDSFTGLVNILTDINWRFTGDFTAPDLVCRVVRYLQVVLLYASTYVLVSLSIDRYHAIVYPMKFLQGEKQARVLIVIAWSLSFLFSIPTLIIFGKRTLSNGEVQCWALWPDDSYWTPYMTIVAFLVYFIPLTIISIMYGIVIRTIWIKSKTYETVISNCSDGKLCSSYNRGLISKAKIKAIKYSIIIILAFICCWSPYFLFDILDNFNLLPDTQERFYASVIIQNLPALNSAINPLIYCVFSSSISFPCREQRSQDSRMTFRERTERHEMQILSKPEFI
# MBNL1 CUG block – inhibitors of human MBNL1 binding to CUG repeat RNA; Potency, µM (top dose mostly 57.5 µM), for the others: at the top dose activity change, negative = inhibition, most hits filed as inhibitors; TR-FRET MBNL1-His/biotin-(CUG)12 binding, 665/545 ratio; hit rate 0.036% among 280,000; Q9NR56; active means well fitted inhibition curve with a large enough effect in the signal ratio, with a control signal flat, not every such curve was filed as active; inconclusive means small, poorly fitted or top-dose-only effect, or effect the other way, or a change in a side signal; inactive means no such curve, though single readings can be large or run the other way; the % refers to the signal ratio; further: potency means the concentration at half of the fitted maximal effect; on the % scale 0 is the no-effect control and ±100 the full control effect
# Target sequence (Q9NR56 whole entry, looked up): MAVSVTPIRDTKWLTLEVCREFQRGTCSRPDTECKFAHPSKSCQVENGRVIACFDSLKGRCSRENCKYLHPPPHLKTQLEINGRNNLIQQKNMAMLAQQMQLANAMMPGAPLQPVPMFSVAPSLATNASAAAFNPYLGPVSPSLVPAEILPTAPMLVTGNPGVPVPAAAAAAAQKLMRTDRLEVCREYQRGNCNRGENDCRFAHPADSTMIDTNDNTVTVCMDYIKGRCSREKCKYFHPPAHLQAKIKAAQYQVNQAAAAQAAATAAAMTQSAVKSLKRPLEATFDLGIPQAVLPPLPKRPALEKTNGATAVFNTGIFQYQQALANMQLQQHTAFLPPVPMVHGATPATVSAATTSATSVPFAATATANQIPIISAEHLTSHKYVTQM
#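 Ratiometric TR-FRET (665 over 545 nm, excitation 340 nm) tracks disruption of MBNL1-His/biotin-(CUG)12 complex after 60 min at room temperature, with compounds at 92 nM to 58 uM final.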
# CBFb RUNX1 block – inhibitors of human CBF-beta and RUNX1 interaction; Q01196+Q13951; AlphaScreen CBFb-His/RUNX1-biotin binding, biochemical; AID 1477; 230,000 tested, under 10 active; Potency, µM (titrated, usually from 59.8 µM), for inactives: at the top dose activity, negative = inhibition, hits mostly inhibitors; further: % of control where 0% means no effect
#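 AlphaScreen proximity signal reports loss of binding between His-tagged CBF-beta and biotin-labelled RUNX1, each at 30 nM. Proteins are pre-associated for 20 minutes, compounds added for 15 minutes, then beads for 90 minutes, all at ambient temperature.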
# HttQ103 aggreg – inhibitors of mutant huntingtin aggregate formation in PC12 cells; hit rate 1.1% among 220,000; PC12 HttQ103-GFP aggregates, Acumen cytometry, 40 h; AID 1688; Potency, µM (top dose mostly 46.1 µM), for the others: at the highest dose activity change, negative = inhibition, usual class: inhibitors; further: potency means the concentration at half of the fitted maximal effect; on the % scale 0 is the no-effect control and ±100 the full control effect; nearly all actives have a fitted effect of over 60% in size
#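 Compounds (qHTS titration) were added to PC12 cells expressing an ecdysone-driven HTT exon 1 Q103–GFP fusion after induction with 100 nM tebufenozide. Aggregate formation was measured as GFP objects in cell lysates.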
# * = called active by the depositor; ? = inconclusive; . = no result shown; [ ] = another dose, or the depositor's remark. The list is not random: actives were taken first. Their share in the collection is about 1.1%. Unless noted, the call rests on the fitted dose curve; in most records, active means well fitted curve in the direction sought with a large enough effect; inconclusive means small, poorly fitted or top-dose-only effect, or another doubt; inactive means no such curve, though single readings can be large; an effect the other way counts as inactive or inconclusive.
SMILES,HTT ATP protect,Lamin A splicing,NPSR antag,MBNL1 CUG block,CBFb RUNX1 block,HttQ103 aggreg
COC(=O)CN1C(=O)C(C)(C)c2cc(S(=O)(=O)NCc3ccc(Cl)cc3)ccc21,.,-1.5%[46 µM],.,.,.,.
COC(=O)CCS(=O)(=O)c1nc(-c2ccccc2)cc(C(F)(F)F)n1,-14.6%,?,10µM*,1.2%,-0.2%,?
Cc1nn(CC(O)CN2c3ccccc3Sc3ccccc32)c(C)c1Br (configuration not stated),17.7%[10 µM],?,6.31µM*,-6.5%,-13.7%,-21.1%
C[C@H]1[C@H](C)OC(=O)C[C@H](O)C[C@H](O)C[C@H](O)CC[C@H](O)[C@H](O)CC(=O)C[C@H](O)[C@H](C(=O)O)[C@H](O)C[C@H](O[C@@H]2O[C@@H](C)[C@H](O)[C@@H](N)[C@@H]2O)C=CC=CC=CC=CCCC=CC=C[C@@](C)(O)[C@H]1O,8.6%[10 µM],.,.,.,.,.
COc1ccc(S(=O)(=O)Nc2cccc(Cl)c2)cc1OC,-16.9%,-7.3%,-14.9%[46.1 µM],-7.3%,1.4%,-0.1%
Oc1c(CN2CCc3ccccc3C2)cc(Cl)c2cccnc12,-80.6%,?,6.31µM*,36.6%,.,?
Cc1c(Cl)cccc1NC(=O)c1cc(-c2ccc(O)cc2)on1,-12.8%,.,.,.,.,.
Cc1cc(C)c(N(Cc2ccccc2)S(=O)(=O)c2ccc(OCCNC(=O)c3cc4ccccc4o3)cc2)c(C(=O)NO)c1,.,.,.,.,-18.1%,.
Cc1ccccc1-c1cc2c(nn1)-c1ccccc1C2=O,-122.9%,?,21.7%[46.1 µM],?,-5.7%,25.1µM*
CCOC(=O)c1c(NC(=O)/C=C\C(=O)O)sc(C)c1-c1ccccc1,?,?,-26.1%,6.4%,-0.2%,?
Nc1nc(N)nc(-c2cc(Cl)ccc2Cl)n1,7.94µM*,?,.,.,3.2%,0.5%
Cc1nc(SC(C(N)=O)c2ccccc2)c(C#N)c(C)c1C (configuration not stated),-1.3%[10 µM],.,-17.5%,-0.6%,5.8%,-5.9%[9.22 µM]
COC(=O)[C@@]1(Cc2ccc(OC)cc2)[C@H]2c3cc(C(=O)N4CCCC4)n(CCc4ccc(O)c(O)c4)c3C[C@H]2CN1C(=O)c1ccccc1,11.2µM*,.,.,.,-11.1%,.
COc1ccc(C(=O)NN/C(C)=C/C(=O)C(F)(F)C(F)(F)C(F)(F)F)cc1,40.7%[10 µM],?,1.3%,.,6.0%,11.2µM*
CC(On1nnc2ccccc21)C(=O)N1CCN(Cc2ccccc2)CC1 (configuration not stated),0.708µM*,.,9.5%,0.8%,-2.0%,?
Brc1ccc(-c2nc(N/N=C/c3cccnc3)c3ccccc3n2)cc1,-90.6%,?,10µM*,3.4%,20.2%,10µM*
COc1ccc(CNC[C@@H](CCCCN(C)Cc2ccc(OC)cc2)N2C[C@H](c3ccccc3)N(CCc3ccc(Cl)c(Cl)c3)C(=O)C2=O)cc1,-44.4%[10 µM],.,?,-11.1%,2.8%,3.0%[9.22 µM]
Nc1ncnc(NCc2ccccc2)c1[N+](=O)[O-],.,-10.5%,10.3%,?,1.1%,11.2µM*
C=CCNc1ncnc2ccccc12,8.7%,6.5%,-4.9%[46.1 µM],7.1%,0.0%,-22.1%
CCOC(=O)C1CCN(C(=O)C2CCN(S(=O)(=O)c3c(C)noc3/C=C/c3ccc(C)cc3)CC2)CC1,.,-2.9%[46 µM],.,.,.,.
COc1cccc(NC(=O)C(C)n2c(=O)cc(C(F)(F)F)c3c(C)nn(C)c32)c1 (configuration not stated),.,24.7%[46 µM],.,.,.,.
Cc1ccccc1Nc1nnc(SCc2cc([N+](=O)[O-])cc3c2OCOC3)s1,-28.0%,?,-28.6%[46.1 µM],12.6%,-26.4%,17.8µM*
CC(C)N(CC(=O)Nc1ccc(Cl)cc1C(F)(F)F)C(=O)CCl,-6.7%,-17.8%[46 µM],-6.6%,-1.5%,13.0%,14.1µM*
COc1cccc(C2=Nn3c(nnc3-c3cc(OC)ccc3OC)SC2)c1,.,.,.,.,-14.9%,.
CCC1CCCCN1S(=O)(=O)c1ccc(C(=O)Nc2nnc(-c3cccs3)o2)cc1 (configuration not stated),27.7%[10 µM],?,-3.3%[46.1 µM],3.0%,-21.4%,11.2µM*
SMILES,HTT ATP protect,Lamin A splicing,NPSR antag,MBNL1 CUG block,CBFb RUNX1 block,HttQ103 aggreg
O=[N+]([O-])c1cc(Cl)ccc1Sc1cccc2cccnc12,-17.0%[10 µM],10.6%,-15.8%[46.1 µM],3.2%,-9.5%,10.7%
CC1(C)Cc2ccccc2/C(=C/C(=O)N2CCCCCC2)N1,-7.4%,-4.8%,7.94µM*,3.6%,-9.3%,12.6%
O=C(Nc1ccc(N2CCN(C(=O)c3cccs3)CC2)c(Cl)c1)c1ccco1,-0.6%[10 µM],-25.6%,-24.1%[46.1 µM],14.3%,-3.7%,-26.0%
Cc1[nH]c(=O)[nH]c1C(=O)CCCCC(=O)OCC(=O)Nc1ccccn1,-21.8%,-1.1%,-1.5%[46.1 µM],0.0447µM*,.,6.5%
N#C/C(C(N)=O)=c1/ccc2c(c1)N1C3=C(CCCC3)CC3CCCCC31N=2 (configuration not stated),-19.8%,?,10µM*,?,?,-7.9%
Cc1nn(-c2ccccc2)c(N)c1N=Nc1ccc(Cl)cc1,-86.7%[10 µM],-3.9%,-20.4%,16.4%,?,3.55µM*
Cc1ccc(NC(=O)Nc2ccccc2)cc1[N+](=O)[O-],-16.1%[10 µM],?,-50.9%,12.8%,10.8%,4.1%
CCC(C)(C)n1nnnc1C(c1ccccc1)N1CCN(Cc2ccccc2)CC1 (configuration not stated),18.2%[10 µM],?,6.2%,0.6%,3.5%,9.7%[9.22 µM]
NC(=O)N/N=C\c1cc(Br)ccc1O,11.2%[10 µM],-12.7%,35.0%,33.8%,?,0.6%
COc1cc(/C=C(\C#N)c2nc3ccccc3[nH]2)cc(Br)c1OCc1ccc(F)cc1,-71.0%,1.7%,5.01µM*,6.4%,2.9%,-28.4%
N#CCCN1CCN(CCC#N)CC1,1.3%,8.4%,-3.8%[46.1 µM],-8.7%,-1.0%,-26.9%
NCc1ccc(C(=O)O)cc1,4.7%[10 µM],.,.,.,.,.
NS(=O)(=O)c1ccc(NC(=O)CSc2ncnc3ccccc23)cc1,8.91µM*,-11.0%[46 µM],-51.4%,45.3%,9.0%,-1.6%
COc1ccc(-c2noc(CSc3nc(N)cc(=O)[nH]3)n2)cc1OC,.,-12.4%[46 µM],.,.,.,.
CCOc1ccc(/C=C2/SC(=O)NC2=S)cc1,-21.2%[10 µM],?,-48.9%,?,-19.0%,-20.7%
